PubChem BioAssay (NCI)
The panel holds about 83,000 compounds, 20% with a hit somewhere; the sample as a whole holds those more often.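 48-hour exposure, single concentration, 96-well plates; percent growth endpoint where 0 means no net growth. Active: below 10.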 Values without a mark were called inactive. The source made the active and inactive calls.

Tests used:
Experiment in all cases: NCI-60 one-dose screen, 48 h (100 = growth as untreated, 0 = no growth, -100 = all killed)
Details in all cases: 10 µM unless noted
[1] = system: DU-145 prostate
[2] = system: K-562 leukemia
[3] = system: MALME-3M melanoma
[4] = system: MDA-MB-231 breast
[5] = system: RXF 393 renal
[6] = system: SF-268 CNS
[7] = system: SF-295 CNS
[8] = system: UACC-257 melanoma
[9] = system: M14 melanoma
[10] = system: HCT-15 colon
[11] = system: HT29 colon
[12] = system: SNB-75 CNS
[13] = system: SNB-19 CNS
[14] = system: U251 CNS
[15] = system: PC-3 prostate
[16] = system: SK-MEL-5 melanoma
[17] = system: UACC-62 melanoma
[18] = system: LOX IMVI melanoma
[19] = system: SK-MEL-28 melanoma

| Compound | growth [1] | growth [2] | growth [3] | growth [4] | growth [5] | growth [6] | growth [7] | growth [8] | growth [9] | growth [10] | growth [11] | growth [12] | growth [13] | growth [14] | growth [15] | growth [16] | growth [17] | growth [18] | growth [19] |
| --- | --- | --- | --- | --- | --- | --- | --- | --- | --- | --- | --- | --- | --- | --- | --- | --- | --- | --- | --- |
| COc1cc(OC)c(/C=C/C(=O)c2c(OC)cc(OC)cc2OC)c(OC)c1 | 25.1% | 8.98% (active) | 60.6% | 39.1% | -14.7% (active) | 22.1% | 6.33% (active) | 52.2% | -33.5% (active) | 26% | 3.25% (active) | 13.7% | 32.8% | 14.5% | 42.8% | 1.55% (active) | 7.8% (active) | 10.8% | 21.9% |
| NC1=CC(=O)C(=O)c2ccccc21 | 102% | 71% | 45.7% | 77.5% | 100% | 93.3% | 80.7% | 51.5% | 68.1% | 92.1% | 106% |  | 93.2% | 88% | 91.1% | 77.5% | 39.4% | 7.65% (active) | 75.2% |
| Cc1nc2nc(N)nc(N)c2nc1C | 110% | 100% | 99.9% | 94% | 105% | 98.5% | 90.5% | 96.2% | 90.9% | 98.6% | 102% |  | 95.1% | 99.5% | 92.7% | 101% | 91.1% | 101% | 109% |
| CC(=O)C1=C(O)C=C2Oc3c(C(=O)/C=C/c4cc(C(F)(F)F)cc(C(F)(F)F)c4)c(O)c(C)c(O)c3[C@]2(C)C1=O | -71.4% (active) | -20.7% (active) | -65.6% (active) | -38.8% (active) | -48.6% (active) | -18.1% (active) | -17.4% (active) | -51.4% (active) | -59.1% (active) | -73% (active) | -42.4% (active) |  | -17.5% (active) | -48.1% (active) | -8.91% (active) | -93.9% (active) | -64.8% (active) | -85.4% (active) | -72.4% (active) |
| CCOC(=O)/C=C/C(=O)[C@H](CC(C)C)NC(=O)[C@H](Cc1ccccc1)NC(=O)OCc1ccccc1 | 68.3% | 5.9% (active) | 103% | 63.5% | 26.8% | 84.8% | 99.7% | 70.7% | 65.6% | 15.5% | 57.9% |  | 93.7% | 50.8% | 68.3% | 97.5% | 14.4% | -82.9% (active) | 34.7% |
| CC1=C(NCCN2CCCC2)C(=O)c2c(OCc3ccc(C(F)(F)F)cc3)cccc2C1=O | 92.1% | -14.8% (active) | 104% | 81.4% | 88.5% | 77.1% | 76.7% | 65.1% | -82.2% (active) | 70.9% | 42.4% | 82.1% | 95.3% | 69.9% | 47.4% |  | 99.9% | 68.4% | 54.6% |
| CCN(C(=O)CN1CCN(c2cc3c(cc2F)c(=O)c(C(=O)O)cn3CC)CC1)c1nc(-c2ccccc2)cs1 | 23.3% | 12.3% | -5.46% (active) | 6.19% (active) | 4.13% (active) | 22.7% | -17.5% (active) | -9.83% (active) | 18.3% | 12.3% | 0.981% (active) | -5.25% (active) | 6.46% (active) | 6.31% (active) | 2.39% (active) |  | -5% (active) | -35% (active) | 41.9% |
| O=C(Nc1cccc2[nH]c(C(F)(F)F)nc12)c1ccc(Br)cc1F | 46.8% | 13% | 17.9% | 30.7% | 51.8% | 29.1% | 35.3% | 40.1% | 48.7% | 28.5% | 61.9% | 60.8% | 29.7% | 18.9% |  | -32.8% (active) | -1.06% (active) | 35.9% | 62.9% |
| C=C1CCC2C3(C)COC(c4ccc(OC)cc4Br)OC3CCC2(C)C1/C=C/C1=CCOC1=O (centres undefined) | 86.6% | 31.1% | 93.9% | 78.7% | 90% | 89% | 60.6% | 58.3% | 87.3% |  | 75.6% | 82.3% | 97.4% | 74.7% | 47.7% | 45.3% | 61.9% | 71.1% | 80.2% |
| O=C(CCCN1CCOCC1)Nc1ccc(Cn2nnc3c2C(=O)c2nnn(Cc4ccc(NC(=O)CCCN5CCOCC5)cc4)c2C3=O)cc1 | 82.3% | 20.9% | -74.3% (active) | 5.78% (active) | 84.5% | 23.4% | 79.3% | -88% (active) | 60.6% |  | 1.66% (active) | -87.9% (active) | 59.5% | 18.2% | 55.5% | 17.1% | 51.5% | -5.71% (active) | 37.3% |
| O=C1c2cc3c(cc2-c2c1c1cc(F)c(F)cc1c(=O)n2C[C@H](O)CO)OCO3 | 1.97% (active) | 6.33% (active) | -21.3% (active) | 5.4% (active) | -51.5% (active) | 6.49% (active) | -7.95% (active) | -37.2% (active) | 1.79% (active) | 1.58% (active) | 0.994% (active) | 4.14% (active) | 6.51% (active) | -15.5% (active) | 8.59% (active) |  | -48.2% (active) | -45.4% (active) | 10.1% |
| O=C1C[C@H](N2C(=O)c3ccccc3S2(=O)=O)C2CO[C@@H]1O2 | 87.8% | 55.6% | 97.2% | 110% | 86.8% | 102% | 93.7% | 84.3% | 84.2% | 59.6% | 70.4% |  | 106% | 93.3% | 99.7% | 96.2% | 100% | 18.9% | 66.1% |
| COc1ccc(C(=O)c2sc3nc4c(c(C(F)(F)F)c3c2N)CN(C(C)=O)CC4)cc1OC | 104% | 78.2% | 88% | 63.8% | 74.7% | 85% | 86.2% | 99.2% | 100% | 84.7% | 95% | 74.6% | 95.8% | 78.3% |  | 77.6% | 83.6% | 78.4% | 93.4% |
| O=C(O)c1ccc(=O)[nH]n1 | 135% | 102% | 120% | 103% | 122% | 125% | 109% | 105% | 107% | 101% | 123% |  | 102% | 109% | 103% | 110% | 98.2% | 96.2% | 109% |
| Clc1cccc(Nc2nc(Nc3cnc4ccccc4c3)c3[nH]cnc3n2)c1 | 82.6% | 81.5% | 116% | 47.7% | 69.7% | 82.4% | 94.6% | 81.7% | 88% |  | 79% | 52.4% | 80.6% | 76.4% | 49.2% | 53% | 47.9% | 77.4% | 86.4% |
| CCCCCCCCCC(=O)Oc1ccc(/C(=C(/C)c2ccccc2)c2ccc(OCCN3CCCC3)cc2)cc1 | 55.9% | -12.4% (active) | -62% (active) | -5.4% (active) | -32.4% (active) | 38.7% | -75.1% (active) | -51.9% (active) | -57.8% (active) | -13.4% (active) | -35.5% (active) | -11.6% (active) | 6.86% (active) | -34.3% (active) | 15.8% |  | -69% (active) | -72.1% (active) | -77.9% (active) |
